TEAD-YAP inh = TEAD-YAP interaction inhibition. inhibition, % at 9.12 µM. HEK-TIYL cells, TEAD-Gal4/YAP UAS-luciferase luminescence. actives 1.4% (n = 640,000); in the data active = inhibition above about 32%
GPR151 ag = human GPR151 activation | Q8TDV0 | PathHunter beta-arrestin GPR151 cells, luminescence | activation, % at 11.2 µM | actives 1% (n = 650,000) | AID 1508602; in the data active = activation above about 4.9%
FBW7 act = activators of human E3 ligase FBW7. AID 1259310. actives 0.13% (n = 650,000). Q969H0. normalized activity (activation), % at 26.1 µM. AlphaScreen FBW7–phospho-cyclin E peptide binding, activator screen; in the data active = normalized activity above about 1.9%;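 note: purified mutant Fbw7 with reduced substrate affinity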
MITF primary = human MITF inhibition, primary screen | AID 1259374 | actives 0.91% (n = 650,000) | O75030 | inhibition, % at 2.6 µM | AlphaScreen MITF homodimerization, bead proximity signal; in the data active = inhibition above about 50%
GPR151 confirm = human GPR151 activation, confirmation screen | shares compounds with GPR151 ag | GPR151 PathHunter beta-arrestin cells, luminescence, 90 min; % of EA-reagent control over plate median | activation, % at 11.2 µM | 6,700 tested, under 10 active | AID 1508609;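 active = mean percent activation across replicates above the confirmation screen cutoff of 4.91%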
GPR119 ag = GPR119 activation, counter-screen for GPR151 activators; GPR119 PathHunter beta-arrestin cells, luminescence, 90 min; 0 = compound-well median, 100 = enzyme-acceptor control; AID 1508611; shares compounds with GPR151 ag; activation, % at 11.2 µM; actives 0.3% (n = 6,700);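 active = mean percent activation in the counterscreen above 29.09%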;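 note: counterscreen on off-target GPR119 to flag nonselective hits from the GPR151 activator screen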
Target sequence (Q8TDV5 whole entry, looked up): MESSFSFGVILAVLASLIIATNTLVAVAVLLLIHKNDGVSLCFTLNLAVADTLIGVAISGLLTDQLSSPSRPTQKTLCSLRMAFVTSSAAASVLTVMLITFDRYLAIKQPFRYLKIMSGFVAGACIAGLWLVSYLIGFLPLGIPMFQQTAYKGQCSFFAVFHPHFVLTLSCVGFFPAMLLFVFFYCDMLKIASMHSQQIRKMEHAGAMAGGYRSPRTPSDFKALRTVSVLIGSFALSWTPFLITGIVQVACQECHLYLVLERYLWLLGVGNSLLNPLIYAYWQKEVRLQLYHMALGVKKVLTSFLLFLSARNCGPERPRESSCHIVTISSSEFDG
Numbers stand for hits. Sampled rows, rich in hits. Any-hit rate of the full collection: about 3.4%.

What do the screens show for `CCOC(=O)C1=C(C)N=c2s/c(=C\c3ccc(-c4ccc(C(=O)OC)cc4)o3)c(=O)n2C1c1ccc(OC)c(Br)c1` (stereo not given)?
TEAD-YAP inh: inactive; GPR151 ag: inactive; FBW7 act: inactive; MITF primary: inactive

How did COC(=O)c1cccc(NC(=O)COc2ccccc2Cl)c1 do in these assays?
TEAD-YAP inh: inactive; GPR151 ag: inactive; FBW7 act: inactive; MITF primary: inactive

What do the screens show for `O=C(Nc1ccc2c(c1)OCO2)c1cccc(Nc2ccc3ncccc3c2)c1`?
TEAD-YAP inh: inactive; GPR151 ag: inactive; FBW7 act: inactive; MITF primary: inactive

How did OC(COCc1ccc2c(c1)OCO2)CN1CCN(Cc2ccccc2)CC1 (stereo not given) do in these assays?
TEAD-YAP inh: inactive; GPR151 ag: 6.9; FBW7 act: inactive; MITF primary: inactive; GPR151 confirm: inactive; GPR119 ag: inactive

What do the screens show for `COc1ccc(NC2=C(C(C)=O)C(c3ccc(N(C)C)cc3)C(C(C)=O)C(C)(O)C2)cc1` (stereo not given)?
TEAD-YAP inh: inactive; GPR151 ag: 13; FBW7 act: inactive; MITF primary: inactive; GPR151 confirm: inactive; GPR119 ag: inactive

Results for COc1ccc(-c2cc(C(=O)NCC(C)C)on2)cc1OC ?
TEAD-YAP inh: inactive; GPR151 ag: 7.8; FBW7 act: inactive; MITF primary: inactive; GPR151 confirm: inactive; GPR119 ag: inactive

What do the screens show for `CC1=C(C(=O)OC(C)(C)C)C(c2cccc(Br)c2)NC(=O)N1` (stereo not given)?
TEAD-YAP inh: inactive; GPR151 ag: inactive; FBW7 act: inactive; MITF primary: inactive

Results for CC1CC(C)CN(c2nnc(NC(=O)Nc3ccccc3C(F)(F)F)s2)C1 (stereo not given) ?
TEAD-YAP inh: inactive; GPR151 ag: inactive; FBW7 act: inactive; MITF primary: inactive

What do the screens show for `CC1=C(C(=O)OCc2ccccc2)C(c2cn(-c3ccccc3)nc2-c2ccccc2)C(C(=O)OCc2ccccc2)=C(C)N1`?
TEAD-YAP inh: inactive; GPR151 ag: inactive; FBW7 act: inactive; MITF primary: inactive

Results for O=C(NCc1nc2ccccc2[nH]1)c1ccc2nc(Nc3ccc4ncccc4c3)sc2c1 ?
TEAD-YAP inh: inactive; GPR151 ag: 6.3; FBW7 act: inactive; MITF primary: inactive; GPR151 confirm: inactive; GPR119 ag: inactive

Results for COc1ccc(CCNc2ccnc(-c3ccc(OC)cc3)n2)cc1 ?
TEAD-YAP inh: inactive; GPR151 ag: inactive; FBW7 act: inactive; MITF primary: inactive

How did Cc1nc2sccn2c1-c1csc(Nc2ccc(N)cc2)n1 do in these assays?
TEAD-YAP inh: inactive; GPR151 ag: inactive; FBW7 act: inactive; MITF primary: inactive

What do the screens show for `CCCn1cnc2sc(C(=O)Nc3ccccc3OC)c(C)c2c1=O`?
TEAD-YAP inh: inactive; GPR151 ag: 10.6; FBW7 act: inactive; MITF primary: inactive; GPR151 confirm: inactive; GPR119 ag: inactive

What do the screens show for `COc1ccc(C(=O)Nc2ncccc2O)cc1`?
TEAD-YAP inh: inactive; GPR151 ag: inactive; FBW7 act: inactive; MITF primary: inactive

How did COCCNc1nc(-c2ccc(OC)c(OC)c2)no1 do in these assays?
TEAD-YAP inh: inactive; GPR151 ag: 8.4; FBW7 act: inactive; MITF primary: inactive; GPR151 confirm: inactive; GPR119 ag: inactive

How did C=COCC(COC=C)(COC=C)COC=C do in these assays?
TEAD-YAP inh: inactive; GPR151 ag: 5.2; FBW7 act: inactive; MITF primary: inactive; GPR151 confirm: inactive; GPR119 ag: inactive

Results for COC(=O)c1ccc(C2C(C(=O)OC(C)C)=C(N)OC3=C2C(=O)CC(C)(C)C3)cc1 (stereo not given) ?
TEAD-YAP inh: inactive; GPR151 ag: inactive; FBW7 act: inactive; MITF primary: inactive

What do the screens show for `COc1ccc(C(=O)N/N=C/c2ccc(O)cc2O)cc1`?
TEAD-YAP inh: inactive; GPR151 ag: inactive; FBW7 act: inactive; MITF primary: inactive

Results for OC1CCN(Cc2c(F)cccc2F)CC1 ?
TEAD-YAP inh: inactive; GPR151 ag: 5.9; FBW7 act: inactive; MITF primary: inactive; GPR151 confirm: inactive; GPR119 ag: inactive

Results for Cc1cc(C(=O)Nn2c(-c3ccc(Cl)cc3)nc3ccccc3c2=O)ccc1[N+](=O)[O-] ?
TEAD-YAP inh: inactive; GPR151 ag: inactive; FBW7 act: inactive; MITF primary: inactive

Results for COc1cccc(CN2CCN(Cc3cccc(OCCO)c3)CC2CCO)c1 (stereo not given) ?
TEAD-YAP inh: inactive; GPR151 ag: 5.2; FBW7 act: inactive; MITF primary: inactive; GPR151 confirm: inactive; GPR119 ag: inactive

Screening results (PubChem BioAssay)
